# Assay outcomes: PubChem, several laboratories
# Hits are enriched below; roughly 3.2% of the tested compounds scored in any of these assays.
# Rtt109 HAT inh: inhibitors of C. albicans Rtt109/Vps75 HAT, primary screen, biochemical, ThioGlo CoA-SH fluorescence, plate reader | Histone acetyltransferase RTT109 (Candida albicans (strain SC5314 / ATCC MYA-2876)), … | purified Rtt109/Vps75, 4 h | inhibition, % at 34.9 µM | 0.16% of 330,000 active;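 active means inhibition of at least 50% in every replicate; inconclusive means best replicate reaches 50% inhibition but some replicates fall short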
# Target sequence (Q5AAJ8 whole entry, looked up): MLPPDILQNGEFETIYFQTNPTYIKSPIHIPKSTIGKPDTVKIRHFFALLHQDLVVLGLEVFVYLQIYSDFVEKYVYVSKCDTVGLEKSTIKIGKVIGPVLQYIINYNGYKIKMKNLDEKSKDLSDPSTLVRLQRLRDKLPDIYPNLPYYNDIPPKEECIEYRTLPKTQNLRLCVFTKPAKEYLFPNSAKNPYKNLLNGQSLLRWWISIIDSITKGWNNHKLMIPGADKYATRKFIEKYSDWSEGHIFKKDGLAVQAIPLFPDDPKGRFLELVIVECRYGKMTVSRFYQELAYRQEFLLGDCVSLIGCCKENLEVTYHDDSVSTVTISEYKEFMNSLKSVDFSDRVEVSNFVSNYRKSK
# Dyrk1A ADPGlo: rat Dyrk1A kinase inhibitors, primary screen, biochemical, single point, plate reader; 0.43% of 310,000 active; ADP-Glo luminescence, NFATc1 peptide; inhibition, % at 12.5 µM; in the data active means inhibition above about 50%;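 further: plate controls were vehicle with enzyme for no effect and no enzyme for full effect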
# SMARCA2 act: SMARCA2 (BRM) function activators, primary screen, cell-based, luminescence, high throughput; AID 652017, 2013; 1% of 370,000 active; MG213 cells, MMTV-luciferase reporter, dexamethasone, overnight; activation, % at 9.1 µM; in the data active means activation above about 7.8%;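 further: 0% = vehicle wells and 100% = reference activator wells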
# CDK5 inh: inhibitors of human CDK5/p35 kinase, primary screen, biochemical, single concentration; Cyclin-dependent kinase 5 (Homo sapiens) + Cyclin-dependent kinase 5 activator 1 (Homo …; Recombinant CDK5/p35, ADP-Glo luminescence, 60 min; inhibition, % at 10 µM; 0.01% of 330,000 active; AID 488839, 2010;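 active means highest replicate inhibition of at least 50% and at least 75% of replicates reaching 50%; inconclusive means only one of the two criteria met; inactive means both criteria failed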;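 further: plate controls were DMSO neutral control for no effect and GW8510 at 10 µM for full effect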
# esBAF inh: Bmi1 luciferase reporter increase in mESCs, primary screen, esBAF inhibitor project, mouse ES cells, Bmi1 luciferase knock-in, single point | 24 h; 100% = twice the neutral-well signal | 2% of 350,000 active | reporter increase, % at 12.5 µM; in the data active means activation above about 40%; inconclusive means no clear call, values can overlap the other calls;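 further: 0% = median of the plate's neutral control wells and 100% = double that signal; a rise in the Bmi1 reporter signal indicates esBAF inhibition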
# dFosB act-1: activators of delta FosB homodimer, primary screen, biochemical, fluorescence polarization, TAMRA-CDK5 oligo, single point; activation, % at 25 µM; 0.99% of 340,000 active; purified delta FosB; percent of positive-control signal above neutral wells;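 active means mean activation above about 17%, with every replicate also reaching it, limit read from the data, passing the limit was not always enough; inconclusive means only one of the two conditions met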
# dFosB act-2: activators of mouse delta FosB DNA binding, confirmation, biochemical, fluorescence polarization, TAMRA-CDK5 oligo, cherry-picked samples; shares compounds with dFosB act-1; purified delta FosB; normalised: neutral wells 0, positive control 100; activation, % at 24.9 µM; 2,400 tested, under 10 active;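 active means highest replicate activation at or above 34% and every replicate reaching that threshold; inconclusive means meets only one of the two criteria; inactive means meets neither criterion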;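 further: higher polarization means more probe DNA bound by delta FosB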
# The depositor's hits bear a star; ? = inconclusive; . = no result shown.
SMILES,Rtt109 HAT inh,Dyrk1A ADPGlo,SMARCA2 act,CDK5 inh,esBAF inh,dFosB act-1,dFosB act-2
Cc1cc(SCC(=O)N/N=C/c2cccnc2)nc2c(C)cccc12,4.6,4.5,-2.6,0.3,.,67.2*,-9.1
Cc1ccc(S(=O)(=O)N(C)C[C@H]2Oc3ccc(NC(=O)CCCCCC(=O)Nc4ccccc4N)cc3CC(=O)N([C@@H](C)CO)C[C@@H]2C)cc1,.,.,.,.,1.8,.,.
COc1cccc(C(=O)NCc2nnc(SCC(=O)Nc3nccs3)n2-c2ccccc2)c1,-1.1,-3.2,-2.4,-1.0,-11.8,28.0*,3.0
O=C(CNC(=O)c1cc(S(=O)(=O)N2CCCCC2)ccc1N1CCOCC1)Nc1ccc(F)c(F)c1,11.5,10.8,-1.3,-1.8,.,54.1*,0.5
Cc1cccc(NC(=O)Cc2nnc(NC(=O)Nc3ccccc3F)s2)c1,-4.0,-4.2,0.9,0.7,.,39.8*,2.5
O=C(NCc1ccccc1C(F)(F)F)c1cccc2c1C(=O)c1ccc(N3CCOCC3)cc1S2(=O)=O,0.9,-0.5,-0.7,-3.0,8.6,1.6,.
COc1ccc2nc(C)cc(SCC(=O)Nc3c(C)cccc3C)c2c1,13.8,-1.4,-2.1,0.8,.,73.3*,-4.4
O=C(N/N=C/c1cccc(OC2CSC2)c1)c1ccccc1O,7.8,2.6,3.0,0.4,.,28.9*,-0.6
CO[C@@H]1CN(C)C(=O)c2cc(NC(=O)c3cnccn3)ccc2OC[C@H](C)N(CCc2ccccc2)C[C@H]1C,.,.,.,.,-2.1,.,.
NC(N)=NS(=O)(=O)c1ccc(NC(=S)NC(=O)c2sc3ccccc3c2Cl)cc1,11.3,22.3,-2.7,-0.2,.,29.3*,5.4
COc1ccc(O)c(C(=O)c2cnn(C(=O)c3cccc(N(C)C)c3)c2)c1,-13.0,-1.8,5.0,1.1,.,-11.4,.
CCOC(=O)c1sc(NC(=O)CSc2nc(C)cc(C)c2C#N)c(C#N)c1C,-19.4,-0.2,2.2,0.9,2.2,-8.3,.
Cc1ccc(CCNC(=O)C2CCCN(S(=O)(=O)c3cccc4nsnc34)C2)cc1 (centres undefined),-5.4,-3.5,-1.7,-1.1,-3.2,46.9*,3.2
O=C(Nc1ccc(OC(F)(F)F)cc1)N1CCN(c2ccnc3cc(Cl)ccc23)CC1,6.0,.,-6.7,0.6,0.8,38.5*,-4.1
CCOc1nc(C)ccc1-c1noc(-c2ccccn2)n1,-19.6,-3.1,4.3,-0.4,11.0,-15.1,.
O=C(Nc1ccc2oc(-c3ccccc3F)nc2c1)c1ncn[nH]1,-3.5,2.9,0.6,0.2,-3.1,-6.2,.
COCC(=O)N[C@@H]1CC[C@H](CC(=O)NCc2ccccc2OC)O[C@@H]1CO,.,.,.,.,-1.9,.,.
CCOc1ccc(NC(=O)NNC(=O)c2cc3ccccc3cc2O)cc1,-2.7,-1.9,-1.9,1.1,1.3,38.8*,0.3
COCCCN1CN(S(=O)(=O)c2ccc(Cl)cc2)c2nc3ccccc3nc21,-1.9,8.9,1.7,-0.3,6.8,2.3,.
CCn1c2ccccc2c2cc(NC(=O)C(C)OC(=O)c3ccc(NC(=O)CC#N)cc3)ccc21 (centres undefined),-4.7,.,-0.6,-1.8,1.2,17.6*,6.7
CCOc1ccc(NC(=O)CNC(=O)c2nn(-c3ccc(OC)c(OC)c3)c(=O)c3ccccc23)cc1,-6.8,-2.9,-3.6,-1.3,3.9,75.8*,1.2
Cc1ccc(C(=O)N2CCOCC2)cc1Cl,-6.8,-2.8,-2.7,-0.4,-4.9,1.3,.
COc1ccc(C(=O)CSc2nc(N)nc(SC)c2C#N)cc1,0.3,-0.1,-1.7,-1.9,1.2,56.4*,3.7
Cc1ccc(NC(=O)C2CCCC2)c(Br)c1,-12.7,7.7,-4.9,-3.8,11.6,3.9,.
